In paper PMC7862700, “An all-to-all approach to the identification of sequence-specific readers for epigenetic DNA modifications on cytosine”:

Tests used:
Test in all cases: DAPPL (digital affinity profiling via proximity ligation, sequencing); 10 mM Tris-HCl pH 7.5, 50 mM NaCl, 1 mM DTT, 4% glycerol, room temperature, 30 min; GST-TFs on glutathione beads, 16-mer random dsDNA library, 0.1% formaldehyde crosslink after washing; high values mean tight binding
Conditions in all cases: protein: recombinant; tags: N-terminal GST; dsDNA, one strand shown
FLI1 = molecular target: T1, FLI1 (Homo sapiens, UniProt Q01543 1-452)
T1 sequence: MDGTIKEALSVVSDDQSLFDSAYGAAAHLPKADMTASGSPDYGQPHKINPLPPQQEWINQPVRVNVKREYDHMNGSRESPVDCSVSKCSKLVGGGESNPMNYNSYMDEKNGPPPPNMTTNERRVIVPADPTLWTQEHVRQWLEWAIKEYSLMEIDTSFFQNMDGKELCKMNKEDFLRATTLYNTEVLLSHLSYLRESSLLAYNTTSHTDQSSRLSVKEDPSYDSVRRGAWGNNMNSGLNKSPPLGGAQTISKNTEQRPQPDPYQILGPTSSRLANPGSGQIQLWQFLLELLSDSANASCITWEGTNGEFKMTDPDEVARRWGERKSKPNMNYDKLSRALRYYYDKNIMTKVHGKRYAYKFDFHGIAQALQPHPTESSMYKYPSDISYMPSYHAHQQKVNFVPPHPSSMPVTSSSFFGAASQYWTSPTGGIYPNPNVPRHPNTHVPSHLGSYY
In short: (§1)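 Each value of binding signal is a hexamer's read frequency for a factor divided by the same hexamer's frequency in the tag-only sample. Barcoded, bead-captured GST fusions of human transcription factors made in yeast were pooled with that sample and incubated with 200 nmole of a random double-stranded 16-mer DNA library in Tris/NaCl/DTT/glycerol buffer at room temperature for 30 min. Washing, 0.1% formaldehyde crosslinking, proximity ligation, PCR and Illumina NextSeq500 sequencing followed.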

ELK1 = molecular target: T2, ELK1 (Homo sapiens, UniProt P19419 1-428)
T2 sequence: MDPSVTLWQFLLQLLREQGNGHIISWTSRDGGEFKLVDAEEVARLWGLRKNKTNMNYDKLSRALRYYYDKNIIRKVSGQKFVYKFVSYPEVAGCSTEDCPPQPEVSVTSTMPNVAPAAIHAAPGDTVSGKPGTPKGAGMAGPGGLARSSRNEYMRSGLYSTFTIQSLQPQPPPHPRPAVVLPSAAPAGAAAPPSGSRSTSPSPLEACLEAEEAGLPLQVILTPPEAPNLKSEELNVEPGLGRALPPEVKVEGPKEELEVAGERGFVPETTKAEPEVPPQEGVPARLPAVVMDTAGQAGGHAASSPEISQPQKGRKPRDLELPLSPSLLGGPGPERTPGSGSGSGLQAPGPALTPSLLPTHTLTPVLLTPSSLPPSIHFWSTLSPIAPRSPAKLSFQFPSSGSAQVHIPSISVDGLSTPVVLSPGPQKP
In short: as §1

GABPA = molecular target: T3, GABPA (Homo sapiens, UniProt Q06546 1-454)
T3 sequence: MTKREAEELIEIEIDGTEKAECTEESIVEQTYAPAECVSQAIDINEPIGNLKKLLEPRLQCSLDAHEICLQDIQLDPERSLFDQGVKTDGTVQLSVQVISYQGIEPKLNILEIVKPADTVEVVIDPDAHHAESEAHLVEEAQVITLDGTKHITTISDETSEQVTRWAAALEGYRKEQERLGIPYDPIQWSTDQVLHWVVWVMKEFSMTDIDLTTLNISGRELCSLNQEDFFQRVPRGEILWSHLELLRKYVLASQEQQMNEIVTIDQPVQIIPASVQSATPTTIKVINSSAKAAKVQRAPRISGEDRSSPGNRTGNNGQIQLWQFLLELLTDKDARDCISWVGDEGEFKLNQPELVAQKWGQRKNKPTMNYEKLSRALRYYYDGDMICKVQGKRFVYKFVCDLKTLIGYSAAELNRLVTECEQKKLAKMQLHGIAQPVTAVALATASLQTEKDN
In short: as §1

ERG = molecular target: T4, ERG (Homo sapiens, UniProt P11308 1-479)
T4 sequence: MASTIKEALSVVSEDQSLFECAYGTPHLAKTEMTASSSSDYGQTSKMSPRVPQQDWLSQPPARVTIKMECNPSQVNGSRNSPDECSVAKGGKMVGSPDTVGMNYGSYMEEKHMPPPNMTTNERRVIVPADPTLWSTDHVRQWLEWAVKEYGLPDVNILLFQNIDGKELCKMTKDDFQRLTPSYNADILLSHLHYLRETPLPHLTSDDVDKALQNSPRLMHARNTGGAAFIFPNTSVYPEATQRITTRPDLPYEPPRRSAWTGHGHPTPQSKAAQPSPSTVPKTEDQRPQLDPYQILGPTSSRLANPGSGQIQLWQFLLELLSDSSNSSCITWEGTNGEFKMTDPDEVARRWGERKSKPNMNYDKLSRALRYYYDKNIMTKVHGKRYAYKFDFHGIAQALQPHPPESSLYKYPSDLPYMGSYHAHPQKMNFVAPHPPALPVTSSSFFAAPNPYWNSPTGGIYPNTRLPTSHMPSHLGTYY
In short: as §1

ELF1 = ELF1 (Homo sapiens, UniProt P32519 1-619)
In short: as §1

EHF = molecular target: T5, EHF (Homo sapiens, UniProt Q9NZC4 1-300)
T5 sequence: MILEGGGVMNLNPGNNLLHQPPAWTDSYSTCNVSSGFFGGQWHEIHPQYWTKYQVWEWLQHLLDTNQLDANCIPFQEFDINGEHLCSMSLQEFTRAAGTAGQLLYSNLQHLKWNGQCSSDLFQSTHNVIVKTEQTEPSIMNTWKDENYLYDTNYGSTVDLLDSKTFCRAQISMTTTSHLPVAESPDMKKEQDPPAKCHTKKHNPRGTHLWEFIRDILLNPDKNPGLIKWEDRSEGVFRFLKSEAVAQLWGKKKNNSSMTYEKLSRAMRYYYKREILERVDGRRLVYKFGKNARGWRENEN
In short: as §1

SPI1 = SPI1 (Homo sapiens, UniProt P17947 1-270)
In short: as §1

SPIB = SPIB (Homo sapiens, UniProt Q01892 1-262)
In short: as §1

ELK3 = molecular target: T6, ELK3 (Homo sapiens, UniProt P41970 1-407)
T6 sequence: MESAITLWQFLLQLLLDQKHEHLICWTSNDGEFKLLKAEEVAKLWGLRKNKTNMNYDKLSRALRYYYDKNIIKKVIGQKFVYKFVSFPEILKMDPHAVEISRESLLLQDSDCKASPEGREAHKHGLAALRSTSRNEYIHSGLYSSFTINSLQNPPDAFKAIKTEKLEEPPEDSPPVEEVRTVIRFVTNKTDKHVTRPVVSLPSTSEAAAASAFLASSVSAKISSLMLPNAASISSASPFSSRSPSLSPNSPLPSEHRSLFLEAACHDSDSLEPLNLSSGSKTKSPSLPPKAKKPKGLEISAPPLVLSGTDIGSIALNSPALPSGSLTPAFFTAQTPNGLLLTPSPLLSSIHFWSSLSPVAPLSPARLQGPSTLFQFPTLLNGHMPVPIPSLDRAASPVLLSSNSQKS
In short: as §1

Sequence of ELF1 (P32519 whole entry): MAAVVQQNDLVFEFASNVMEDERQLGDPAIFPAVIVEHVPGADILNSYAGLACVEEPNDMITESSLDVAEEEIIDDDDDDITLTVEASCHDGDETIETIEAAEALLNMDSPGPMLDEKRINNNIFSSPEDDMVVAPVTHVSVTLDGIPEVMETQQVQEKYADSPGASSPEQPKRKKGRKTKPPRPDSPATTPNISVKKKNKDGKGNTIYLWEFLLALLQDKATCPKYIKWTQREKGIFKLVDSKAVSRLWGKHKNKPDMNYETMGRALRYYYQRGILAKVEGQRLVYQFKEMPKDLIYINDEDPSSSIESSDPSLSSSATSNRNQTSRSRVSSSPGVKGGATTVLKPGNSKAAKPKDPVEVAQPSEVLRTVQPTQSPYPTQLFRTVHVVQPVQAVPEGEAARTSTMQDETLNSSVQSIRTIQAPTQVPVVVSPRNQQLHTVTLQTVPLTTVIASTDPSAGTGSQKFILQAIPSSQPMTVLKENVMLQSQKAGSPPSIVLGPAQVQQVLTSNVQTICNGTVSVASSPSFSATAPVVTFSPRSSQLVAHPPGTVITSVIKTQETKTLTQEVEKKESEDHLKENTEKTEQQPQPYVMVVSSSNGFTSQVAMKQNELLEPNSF
Sequence of SPIB (Q01892 whole entry): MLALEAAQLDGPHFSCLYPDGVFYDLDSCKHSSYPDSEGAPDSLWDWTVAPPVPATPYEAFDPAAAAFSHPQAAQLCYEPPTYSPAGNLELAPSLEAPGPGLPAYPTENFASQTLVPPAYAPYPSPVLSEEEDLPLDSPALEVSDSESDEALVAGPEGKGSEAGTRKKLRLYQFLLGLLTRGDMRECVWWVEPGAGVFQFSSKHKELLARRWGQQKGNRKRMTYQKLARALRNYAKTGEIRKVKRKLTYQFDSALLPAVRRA

| Sequence | binding signal (FLI1) | binding signal (ELK1) | binding signal (GABPA) | binding signal (ERG) | binding signal (ELF1) | binding signal (EHF) | binding signal (SPI1) | binding signal (SPIB) | binding signal (ELK3) |
| --- | --- | --- | --- | --- | --- | --- | --- | --- | --- |
| CCCAAC | 1.13 fold enrichment (6-mer frequency, TF over GST control) | 1.14 fold enrichment (6-mer frequency, TF over GST control) | 1.09 fold enrichment (6-mer frequency, TF over GST control) | 1.15 fold enrichment (6-mer frequency, TF over GST control) | 1.13 fold enrichment (6-mer frequency, TF over GST control) | 1.16 fold enrichment (6-mer frequency, TF over GST control) | 1.07 fold enrichment (6-mer frequency, TF over GST control) | 1.11 fold enrichment (6-mer frequency, TF over GST control) | 1.02 fold enrichment (6-mer frequency, TF over GST control) |
| GTTTAC | 1.21 fold enrichment (6-mer frequency, TF over GST control) | 1.13 fold enrichment (6-mer frequency, TF over GST control) | 1.19 fold enrichment (6-mer frequency, TF over GST control) | 1.12 fold enrichment (6-mer frequency, TF over GST control) | 1.08 fold enrichment (6-mer frequency, TF over GST control) | 1.14 fold enrichment (6-mer frequency, TF over GST control) | 1.13 fold enrichment (6-mer frequency, TF over GST control) | 1.09 fold enrichment (6-mer frequency, TF over GST control) | 1.03 fold enrichment (6-mer frequency, TF over GST control) |
| TGACGC | 1.1 fold enrichment (6-mer frequency, TF over GST control) | 1.22 fold enrichment (6-mer frequency, TF over GST control) | 1.15 fold enrichment (6-mer frequency, TF over GST control) | 1.13 fold enrichment (6-mer frequency, TF over GST control) | 1.3 fold enrichment (6-mer frequency, TF over GST control) | 1.21 fold enrichment (6-mer frequency, TF over GST control) | 1.15 fold enrichment (6-mer frequency, TF over GST control) | 1.24 fold enrichment (6-mer frequency, TF over GST control) | 1.1 fold enrichment (6-mer frequency, TF over GST control) |
| GCACAA | 1.1 fold enrichment (6-mer frequency, TF over GST control) | 1.13 fold enrichment (6-mer frequency, TF over GST control) | 1.09 fold enrichment (6-mer frequency, TF over GST control) | 1.1 fold enrichment (6-mer frequency, TF over GST control) | 1.09 fold enrichment (6-mer frequency, TF over GST control) | 1.1 fold enrichment (6-mer frequency, TF over GST control) | 1.05 fold enrichment (6-mer frequency, TF over GST control) | 1.09 fold enrichment (6-mer frequency, TF over GST control) | 1.12 fold enrichment (6-mer frequency, TF over GST control) |
| TGCGCG | 1.02 fold enrichment (6-mer frequency, TF over GST control) | 1.05 fold enrichment (6-mer frequency, TF over GST control) | 1.02 fold enrichment (6-mer frequency, TF over GST control) | 1.04 fold enrichment (6-mer frequency, TF over GST control) | 1.02 fold enrichment (6-mer frequency, TF over GST control) | 1.16 fold enrichment (6-mer frequency, TF over GST control) | 1.16 fold enrichment (6-mer frequency, TF over GST control) | 1.06 fold enrichment (6-mer frequency, TF over GST control) | 1.11 fold enrichment (6-mer frequency, TF over GST control) |
| CACTCT | 1.27 fold enrichment (6-mer frequency, TF over GST control) | 1.25 fold enrichment (6-mer frequency, TF over GST control) | 1.19 fold enrichment (6-mer frequency, TF over GST control) | 1.24 fold enrichment (6-mer frequency, TF over GST control) | 1.36 fold enrichment (6-mer frequency, TF over GST control) | 1.38 fold enrichment (6-mer frequency, TF over GST control) | 1.34 fold enrichment (6-mer frequency, TF over GST control) | 1.23 fold enrichment (6-mer frequency, TF over GST control) | 1.34 fold enrichment (6-mer frequency, TF over GST control) |
| CTTTAA | 1.37 fold enrichment (6-mer frequency, TF over GST control) | 1.27 fold enrichment (6-mer frequency, TF over GST control) | 1.28 fold enrichment (6-mer frequency, TF over GST control) | 1.27 fold enrichment (6-mer frequency, TF over GST control) | 1.33 fold enrichment (6-mer frequency, TF over GST control) | 1.2 fold enrichment (6-mer frequency, TF over GST control) | 1.39 fold enrichment (6-mer frequency, TF over GST control) | 1.19 fold enrichment (6-mer frequency, TF over GST control) | 1.28 fold enrichment (6-mer frequency, TF over GST control) |
